PubChem BioAssay (EPA / NIEHS)
Activity calls are given as the source filed them. The calls were made as follows: active = hit-call score of the fitted dose curve at least 0.9, where 1 is the maximum; inactive = score below 0.9.

What was measured:
[1] = APR_HepG2_NuclearSize_72hr: Apredica 72-hour HepG2 Assay for Nuclear Size (AID 2282925); conditions: high-content imaging, actives raise or lower the signal
How it was run: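 Read-out: nuclear diameter from Hoechst 33342 images (ArrayScan, 20x, six fields/well), via cell-cycle image analysis. HepG2 were dosed 0.39–200 uM for 72 hr in 0.5% DMSO. Bidirectional fit relative to DMSO.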

[2] = molecular target: CCAAT/enhancer-binding protein beta (Homo sapiens) (UniProt P17676); assay: ATG_C_EBP_CIS: Attagene CIS-FACTORIAL HepG2 Assay for human CCAAT/Enhancer Binding Protein (C/EBP) beta (AID 2282927); conditions: HepG2 Attagene cis-factorial transcription factor reporter; actives raise or lower the signal
Chain of CCAAT/enhancer-binding protein beta (Homo sapiens) (P17676 whole entry, looked up): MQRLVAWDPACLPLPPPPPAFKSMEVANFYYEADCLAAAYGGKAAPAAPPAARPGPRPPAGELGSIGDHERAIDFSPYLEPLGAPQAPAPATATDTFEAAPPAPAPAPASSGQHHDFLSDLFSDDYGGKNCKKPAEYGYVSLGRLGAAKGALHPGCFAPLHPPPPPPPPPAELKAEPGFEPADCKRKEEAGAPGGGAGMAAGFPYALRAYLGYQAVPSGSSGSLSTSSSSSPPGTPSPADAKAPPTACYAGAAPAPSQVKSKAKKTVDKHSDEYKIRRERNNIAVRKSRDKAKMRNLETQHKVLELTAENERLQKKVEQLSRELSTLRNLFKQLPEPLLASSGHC
How it was run: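 HepG2, transient MRTU transfection, 24 h treatment. RT-PCR plus CE fluorescence; DMSO negative control, bidirectional fit.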

[3] = ATG_CMV_CIS: Attagene CIS-FACTORIAL HepG2 Assay for human CMV (Internal Marker) (AID 2282928); conditions: HepG2 CMV promoter reporter, transcription factor profiling; actives raise or lower the signal;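 also: endpoint acts as a background internal control marker rather than a target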
How it was run: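 Bidirectional fits against DMSO are applied to reporter mRNA, read by RT-PCR with capillary electrophoresis, from HepG2 cells exposed 24 h. The endpoint serves as an internal CMV background marker within the cis-factorial reporter panel.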

[4] = ATG_DR4_LXR_CIS: Attagene CIS-FACTORIAL HepG2 Assay for human Liver X Receptor (LXR), DR4 submotif (AID 2282929); conditions: HepG2 Attagene DR4 cis-reporter, mRNA transcription; actives raise or lower the signal
How it was run: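 Readout: reporter transcript fluorescence after RT-PCR and capillary electrophoresis, fitted bidirectionally against DMSO controls. Human HepG2 liver cells carried transiently transfected multiplexed reporter constructs; endogenous transcription factor activity measured 24 h post-dosing.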

[5] = molecular target: Aryl hydrocarbon receptor (Homo sapiens) (UniProt P35869); assay: ATG_Ahr_CIS: Attagene CIS-FACTORIAL HepG2 Assay for human Aryl Hydrocarbon Receptor (Ahr) (AID 2282930); conditions: HepG2 AhR cis-factorial reporter transcription; actives raise or lower the signal
Chain of Aryl hydrocarbon receptor (Homo sapiens) (P35869 whole entry, looked up): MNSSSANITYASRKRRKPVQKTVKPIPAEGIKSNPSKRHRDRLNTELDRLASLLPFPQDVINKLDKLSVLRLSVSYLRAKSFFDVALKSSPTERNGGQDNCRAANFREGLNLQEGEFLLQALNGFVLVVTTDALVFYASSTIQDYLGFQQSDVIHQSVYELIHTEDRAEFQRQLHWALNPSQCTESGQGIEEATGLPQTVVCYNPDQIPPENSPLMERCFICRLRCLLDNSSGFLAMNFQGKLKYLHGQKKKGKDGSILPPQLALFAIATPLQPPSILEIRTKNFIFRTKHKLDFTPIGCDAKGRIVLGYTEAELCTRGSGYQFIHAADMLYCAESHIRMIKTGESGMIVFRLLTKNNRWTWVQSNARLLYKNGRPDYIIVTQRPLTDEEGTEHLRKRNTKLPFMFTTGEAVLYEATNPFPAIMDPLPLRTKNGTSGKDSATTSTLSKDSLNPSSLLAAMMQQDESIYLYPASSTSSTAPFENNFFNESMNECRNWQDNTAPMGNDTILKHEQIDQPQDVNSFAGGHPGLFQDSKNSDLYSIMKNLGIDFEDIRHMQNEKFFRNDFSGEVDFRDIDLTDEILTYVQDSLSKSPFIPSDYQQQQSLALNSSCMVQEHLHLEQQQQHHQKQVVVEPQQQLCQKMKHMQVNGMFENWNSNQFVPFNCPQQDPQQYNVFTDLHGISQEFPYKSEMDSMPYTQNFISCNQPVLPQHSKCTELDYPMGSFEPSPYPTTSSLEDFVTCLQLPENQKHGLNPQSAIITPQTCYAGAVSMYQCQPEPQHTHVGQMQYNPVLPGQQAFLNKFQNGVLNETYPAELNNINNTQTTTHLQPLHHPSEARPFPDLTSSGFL
How it was run: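 Endogenous factor activity is tracked through cis-promoter reporter units transfected into HepG2 cells. Transcript levels at 24 h are read by fluorescent RT-PCR and capillary electrophoresis, with activity in either direction scored relative to DMSO.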

[6] = ATG_AP_1_CIS: Attagene CIS-FACTORIAL HepG2 Assay for human Activator Protein 1 (AP-1) (AID 2282931); conditions: HepG2 Attagene cis-factorial AP-1 reporter mRNA; actives raise or lower the signal
How it was run: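 Reporter transcripts were measured 24 h after dosing by RT-PCR and capillary electrophoresis of fluorescent fragments. Cells: HepG2 carrying transfected cis-regulated reporter constructs reading endogenous factor activity. Gain or loss fitted against DMSO.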

[7] = ATG_AP_2_CIS: Attagene CIS-FACTORIAL HepG2 Assay for human Activator Protein 2 (AP-2) (AID 2282932); conditions: HepG2 AP-2 cis-reporter, Attagene transcription factor profiling; actives raise or lower the signal
How it was run: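 Liver-derived HepG2 line, cis-reporter system measuring endogenous factors; 24 h dosing; reporter mRNA detected by fluorescent RT-PCR and capillary electrophoresis.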

[8] = ATG_BRE_CIS: Attagene CIS-FACTORIAL HepG2 Assay for human Bone Morphogenetic Protein (BMP) Response Element (BRE) (AID 2282933); conditions: HepG2 BMP response element reporter, Attagene transcription factor profiling; actives raise or lower the signal
How it was run: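 HepG2 cells transiently transfected with multiplexed cis-element reporter units were dosed with chemical for 24 h. Reporter mRNA was measured by RT-PCR with fluorescent labelling, HpaI digestion and capillary electrophoresis; bidirectional fitting relative to DMSO.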

[9] = molecular target: Retinoic acid receptor alpha (Homo sapiens) (UniProt P10276); assay: ATG_DR5_RAR_CIS: Attagene CIS-FACTORIAL HepG2 Assay for human Retinoic Acid Receptor Alpha (RARE), DR5 submotif (AID 2282934); conditions: HepG2 Attagene cis-factorial RARE DR5 reporter, mRNA; actives raise or lower the signal;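 as to AC50: reporter responds to endogenous RAR alpha beta and gamma in HepG2 not RARA alone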
Chain of Retinoic acid receptor alpha (Homo sapiens) (P10276 whole entry, looked up): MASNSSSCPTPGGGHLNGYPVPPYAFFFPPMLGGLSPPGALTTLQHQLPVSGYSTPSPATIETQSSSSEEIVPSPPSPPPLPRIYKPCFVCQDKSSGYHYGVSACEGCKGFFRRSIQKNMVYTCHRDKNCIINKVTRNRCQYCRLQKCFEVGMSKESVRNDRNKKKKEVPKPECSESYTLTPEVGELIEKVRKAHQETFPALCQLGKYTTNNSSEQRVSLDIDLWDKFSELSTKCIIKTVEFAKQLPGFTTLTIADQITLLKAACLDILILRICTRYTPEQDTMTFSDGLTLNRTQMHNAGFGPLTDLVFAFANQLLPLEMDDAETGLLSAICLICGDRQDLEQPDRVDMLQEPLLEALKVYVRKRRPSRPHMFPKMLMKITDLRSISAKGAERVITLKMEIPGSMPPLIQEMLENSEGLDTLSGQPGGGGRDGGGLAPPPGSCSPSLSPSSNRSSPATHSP
How it was run: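 After 24 h of chemical exposure, transiently transfected HepG2 cells were lysed for total RNA; the DR5-regulated reporter transcript was quantified via RT-PCR and capillary electrophoresis, with activity fitted bidirectionally against DMSO.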

[10] = molecular target: Transcription factor E2F1 (Homo sapiens) (UniProt Q01094); assay: ATG_E2F_CIS: Attagene CIS-FACTORIAL HepG2 Assay for human E2F Transcription Factor 1 (AID 2282935); conditions: HepG2 Attagene cis-reporter, E2F reporter RNA transcripts; actives raise or lower the signal
Chain of Transcription factor E2F1 (Homo sapiens) (Q01094 whole entry, looked up): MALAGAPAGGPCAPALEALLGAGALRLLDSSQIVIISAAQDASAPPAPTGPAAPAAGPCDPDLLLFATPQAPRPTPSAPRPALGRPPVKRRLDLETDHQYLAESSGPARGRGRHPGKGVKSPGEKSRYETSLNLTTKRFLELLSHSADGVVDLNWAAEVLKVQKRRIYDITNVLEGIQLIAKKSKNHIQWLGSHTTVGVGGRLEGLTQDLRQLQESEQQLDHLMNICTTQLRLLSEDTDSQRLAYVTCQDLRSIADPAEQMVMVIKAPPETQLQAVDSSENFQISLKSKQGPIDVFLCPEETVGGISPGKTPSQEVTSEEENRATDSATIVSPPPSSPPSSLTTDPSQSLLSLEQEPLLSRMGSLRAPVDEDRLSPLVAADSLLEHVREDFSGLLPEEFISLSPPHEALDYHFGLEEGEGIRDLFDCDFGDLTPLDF
How it was run: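 Liver-derived HepG2 cells expressing transfected promoter-driven reporter units received test chemical for 24 hours. Signal gains or losses were fitted bidirectionally against DMSO.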

[11] = ATG_E_Box_CIS: Attagene CIS-FACTORIAL HepG2 Assay for human Enhancer Box (E-box) (AID 2282936); conditions: HepG2 E-box cis-reporter transcription, actives raise or lower the signal
How it was run: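 In this cell-based setup, HepG2 cells bearing transfected promoter-driven reporter units were exposed to chemicals for 24 h; reporter transcripts were amplified, 6-FAM-labelled, cut with HpaI and sized by capillary electrophoresis.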

[12] = ATG_M_61_CIS: Attagene CIS-FACTORIAL HepG2 Assay for M61 Transcription Factor (Internal Marker) (AID 2282937); conditions: HepG2 Attagene CIS-FACTORIAL M61 internal marker reporter; actives raise or lower the signal
How it was run: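 Readout: fluorescent reporter mRNA fragments resolved by capillary electrophoresis after RT-PCR. Transiently transfected human HepG2 cells carried MRTU constructs reporting endogenous TF activity; 24 h chemical exposure; gain or loss of signal fitted relative to DMSO.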

[13] = ATG_EGR_CIS: Attagene CIS-FACTORIAL HepG2 Assay for human Early Growth Response 1 (EGR1) (AID 2282938); conditions: HepG2 Attagene CIS-FACTORIAL EGR reporter mRNA; actives raise or lower the signal
How it was run: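 Read-out: fluorescent reporter-mRNA fragments resolved by capillary electrophoresis after RT-PCR, 24 h post-dose in transiently transfected HepG2. Endogenous transcription-factor activity reported via cis-element-regulated reporter units; gain or loss fitted relative to DMSO.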

[14] = ATG_M_19_CIS: Attagene CIS-FACTORIAL HepG2 Assay for M19 Transcription Factor (Internal Marker) (AID 2282939); conditions: HepG2 Attagene CIS-FACTORIAL M19 internal marker reporter; actives raise or lower the signal
How it was run: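 HepG2 cells transiently transfected with cis-regulated multiple reporter transcription units were dosed for 24 h; reporter mRNA was quantified by RT-PCR, 6-FAM primer-extension labelling, HpaI digestion and capillary electrophoresis, with bidirectional fitting against DMSO baseline.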

[15] = ATG_ERE_CIS: Attagene CIS-FACTORIAL HepG2 Assay for Estrogen Response Element (ERE) (AID 2282940); conditions: HepG2 ERE cis-reporter, Attagene RNA transcript; actives raise or lower the signal
How it was run: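 HepG2 cells transiently transfected with cis-promoter-driven multiplexed reporter transcription units report endogenous TF activity. After 24 h compound exposure, reporter mRNA is quantified by RT-PCR with capillary electrophoresis fluorescence; bidirectional fitting versus DMSO baseline.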

[16] = ATG_Ets_CIS: Attagene CIS-FACTORIAL HepG2 Assay for human Erythroblast Transformation Specific (ETS) (AID 2282941); conditions: HepG2 ETS cis-reporter transcription, actives raise or lower the signal
How it was run: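 Endogenous transcription factor activity read as reporter mRNA via RT-PCR and capillary electrophoresis, with gain or loss fitted bidirectionally against DMSO. Human HepG2 liver cells, transiently transfected CIS reporter constructs, 24 h exposure.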

[17] = molecular target: Hepatocyte nuclear factor 3-beta (Homo sapiens) (UniProt Q9Y261); assay: ATG_FoxA2_CIS: Attagene CIS-FACTORIAL HepG2 Assay for human Forkhead box A2 (FOXA2) (AID 2282942); conditions: HepG2 cis-reporter transcription factor activity, 24 h; actives raise or lower the signal
Chain of Hepatocyte nuclear factor 3-beta (Homo sapiens) (Q9Y261 whole entry, looked up): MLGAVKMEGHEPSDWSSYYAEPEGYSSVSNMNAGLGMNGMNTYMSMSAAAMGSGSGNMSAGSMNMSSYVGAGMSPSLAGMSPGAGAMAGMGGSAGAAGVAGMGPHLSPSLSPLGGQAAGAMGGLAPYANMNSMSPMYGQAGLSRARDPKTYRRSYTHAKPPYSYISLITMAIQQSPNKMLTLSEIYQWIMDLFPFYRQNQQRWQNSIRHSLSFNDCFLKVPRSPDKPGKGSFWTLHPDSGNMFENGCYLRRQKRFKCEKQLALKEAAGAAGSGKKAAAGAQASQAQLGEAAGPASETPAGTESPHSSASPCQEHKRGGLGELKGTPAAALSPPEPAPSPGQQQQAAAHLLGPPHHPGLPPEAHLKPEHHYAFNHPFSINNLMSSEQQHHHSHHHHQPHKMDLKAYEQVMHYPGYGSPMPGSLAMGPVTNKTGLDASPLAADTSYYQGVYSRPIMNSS
How it was run: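 Readout: fluorescent reporter transcripts resolved by capillary electrophoresis after RT-PCR. Transiently transfected HepG2, 24 h compound exposure, endogenous TF activity at cis promoter elements. Gain or loss of signal fitted relative to DMSO.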

[18] = ATG_FoxO_CIS: Attagene CIS-FACTORIAL HepG2 Assay for human Forkhead box O (FoxO) (AID 2282943); conditions: HepG2 Attagene cis-reporter, FoxO element, mRNA; actives raise or lower the signal
How it was run: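 Transfected HepG2 reporter cells exposed to test chemical for 24 h; reporter RNA measured by reverse transcription, PCR and fluorescent capillary electrophoresis; curves fitted for increases and decreases against DMSO.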

[19] = ATG_GATA_CIS: Attagene CIS-FACTORIAL HepG2 Assay for human GATA Binding Protein (AID 2282944); conditions: HepG2 GATA cis-element reporter, Attagene multiplex mRNA; actives raise or lower the signal
How it was run: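 HepG2 cells transiently transfected with multiplexed cis-element reporter units reflecting endogenous transcription factor activity; reporter mRNA measured after 24 h dosing by RT-PCR, 6-FAM labeling, HpaI digestion and capillary electrophoresis. Bidirectional fitting versus DMSO baseline.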

[20] = ATG_CRE_CIS: Attagene CIS-FACTORIAL HepG2 Assay for human cAMP Responsive Element (CRE) binding protein 3 (AID 2282926); conditions: HepG2 CRE cis-reporter, Attagene multiplexed mRNA; actives raise or lower the signal
How it was run: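 Liver-derived HepG2, transfected with a CRE-containing reporter panel, exposed 24 h; transcript levels sized and quantified by capillary electrophoresis of labelled amplicons; signal changes either way referenced to vehicle.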

Measured: AC50

C=CCOC(=O)c1ccccc1C(=O)OCC=C
active: [2] 26.4 µM | [3] 26.2 µM | [4] 26.2 µM | [6] 25.8 µM
not listed: [20]
inactive: all other assays above

CC(=O)OCCOCCOCCOC(C)=O
not listed: [2] | [17]
inactive: all other assays above

CC(C)(C)c1cc(O)c(C(C)(C)C)cc1O
active: [1] 26 µM | [20] 23 µM | [3] 30.2 µM | [4] 29.5 µM | [6] 31 µM | [8] 30.4 µM | [9] 57.1 µM | [13] 31.1 µM | [15] 31 µM
not listed: [2] | [17]
inactive: all other assays above

Nc1nc(N)c2nc(CNc3ccc(C(=O)N[C@@H](CCC(=O)O)C(=O)O)cc3)cnc2n1
active: [3] 0.00818 µM | [6] 0.00864 µM
not listed: [2]
inactive: all other assays above
